Measured values as given in PubChem BioAssay (Tox21).
Inconclusive results are not listed. The source made the active and inactive calls. Calls follow the shape of the dose curve; as a rule, active = well fitted curve in the direction sought with a large enough effect in the repeat runs; inconclusive = weak or mixed curves; inactive = no such curve, though single readings can be large; an effect the other way counts as inactive or inconclusive.

Columns and labels:
[1] = qHTS RealTime-Glo MT Cell Viability Assay in HEK293 cells - 32 hour (AID 1224868); also: top concentration of the series differs between compounds; nearly all actives have a fitted effect of over 50% in size
Procedure, shortened: (§1)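 Luminescence generated by NanoLuc from substrate produced by living HEK293 cells served as the viability signal. Each value reflects the reading at its stated time point during continuous 40 h compound exposure at 37 C.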

[2] = A CellTox Green Cytotoxicity Assay to monitor cytotoxicity in HEK293 cells - 0 hour (AID 1224869); also: nearly all actives have a fitted effect of over 50% in size
Procedure, shortened: (§2)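 Real-time, in one plate: 600 HEK293 cells/well with dead-cell DNA dye, pinned compound after 5 h, 37 C incubation over 40 h; viable cells give no appreciable fluorescence.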

[3] = qHTS RealTime-Glo MT Cell Viability Assay in HepG2 cells - 40 hour (AID 1224870); also: nearly all actives have a fitted effect of over 50% in size
Procedure, shortened: (§3)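 Real-time viability: cells seeded at 600 per well together with NanoLuc and cell-permeant prosubstrate, compounds added after 5 h incubation. Luminescence tracked at 0, 8, 16, 24, 32 and 40 h of exposure.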

[4] = A CellTox Green Cytotoxicity Assay to monitor cytotoxicity in HEK293 cells - 40 hour (AID 1224871); also: nearly all actives have a fitted effect of over 45% in size
Procedure, shortened: as §2

[5] = qHTS RealTime-Glo MT Cell Viability Assay in HEK293 cells - 16 hour (AID 1224872); also: top concentration of the series differs between compounds; nearly all actives have a fitted effect of over 50% in size
Procedure, shortened: as §1

[6] = qHTS RealTime-Glo MT Cell Viability Assay in HepG2 cells - 8 hour (AID 1224873); also: nearly all actives have a fitted effect of over 55% in size
Procedure, shortened: as §3

[7] = qHTS RealTime-Glo MT Cell Viability Assay in HEK293 cells - 40 hour (AID 1224874); conditions: RealTime-Glo luminescence, active compounds read low; also: nearly all actives have a fitted effect of over 50% in size
Procedure, shortened: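 Kinetic, non-lysing viability readout. Seed HEK293 (600/well) with reagent, incubate 5 h at 37 C/5% CO2, pin 23 nL compound in DMSO, incubate at 37 C, read luminescence at 0, 8, 16, 24, 32, 40 h.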

[8] = A CellTox Green Cytotoxicity Assay to monitor cytotoxicity in HEK293 cells - 24 hour (AID 1224875); also: series mostly up to about 77 µM; nearly all actives have a fitted effect of over 45% in size
Procedure, shortened: as §2

[9] = A CellTox Green Cytotoxicity Assay to monitor cytotoxicity in HepG2 cells - 16 hour (AID 1224876); also: nearly all actives have a fitted effect of over 45% in size
Procedure, shortened: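 Cytotoxicity was tracked as dead-cell DNA fluorescence in HepG2 cells treated with test compounds at 37 C; each time-point value comes from one kinetic series spanning 0, 8, 16, 24, 32 and 40 h.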

[10] = qHTS RealTime-Glo MT Cell Viability Assay in HepG2 cells - 32 hour (AID 1224877); also: nearly all actives have a fitted effect of over 55% in size
Procedure, shortened: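 Tox21 10K library screened in qHTS format on HepG2 cells carrying RealTime-Glo reagents. Compounds were added after a 5 h preincubation, and the luminescent signal from continuous culture was measured repeatedly during 40 h treatment.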
% is scaled to controls: 0 for no effect and ±100 for the full control effect.

Cc1cc(C)c(C)c(C)c1
inactive: outcome [1] | outcome [2] | outcome [3] | Potency [4] | outcome [5] | outcome [6] | max response [7] -10% | Potency [8] | Potency [9] | outcome [10]

O=C1CCCc2c(O)cccc21
inactive: outcome [1] | outcome [2] | outcome [3] | Potency [4] | outcome [5] | outcome [6] | max response [7] 3.41% | Potency [8] | outcome [10]

CC(=O)OCC(=O)[C@@]1(O)CC[C@H]2[C@@H]3CCC4=CC(=O)C=C[C@]4(C)[C@H]3[C@@H](O)C[C@@]21C
inactive: outcome [1] | outcome [2] | outcome [3] | Potency [4] | outcome [5] | outcome [6] | max response [7] -2.13% | Potency [9] | outcome [10]

CCCCCC(=O)CC
inactive: outcome [1] | outcome [2] | outcome [3] | Potency [4] | outcome [5] | outcome [6] | max response [7] 19.7% | Potency [9] | outcome [10]

COc1ccc2cc(CCC(C)=O)ccc2c1
inactive: outcome [1] | outcome [2] | outcome [3] | Potency [4] | outcome [5] | outcome [6] | max response [7] -11.3% | Potency [8] | Potency [9] | outcome [10]

CCCCCCCCCCCC(C)=O
inactive: outcome [1] | outcome [2] | outcome [3] | Potency [4] | outcome [5] | outcome [6] | max response [7] 0.63% | Potency [9] | outcome [10]

CCOC(=O)CN1CCCC1=O
inactive: outcome [1] | outcome [2] | outcome [3] | Potency [4] | outcome [5] | outcome [6] | Potency [8] | Potency [9] | outcome [10]

CCCCCC(CC)OC(=O)CCCOc1ccc(Cl)cc1Cl (configuration not stated)
inactive: outcome [1] | outcome [2] | outcome [3] | Potency [4] | outcome [5] | max response [7] 2.48% | Potency [8] | Potency [9] | outcome [10]

Cc1nc2ccc(Cl)cc2[nH]1
inactive: outcome [1] | outcome [2] | outcome [3] | Potency [4] | outcome [6] | max response [7] 7.55% | Potency [8] | Potency [9]

CC(C)(O)CCCC1=CCC(C=O)CC1 (configuration not stated)
inactive: outcome [1] | outcome [2] | outcome [3] | Potency [4] | outcome [6] | max response [7] -16% | Potency [8] | Potency [9] | outcome [10]

C[C@@H]1CC[C@@]2(OC1)O[C@H]1C[C@H]3[C@@H]4CC[C@H]5C[C@@H](O)CC[C@]5(C)[C@H]4CC(=O)[C@]3(C)[C@H]1[C@@H]2C
inactive: activity change, negative = cytotoxic [1] -2.31% [at 6.97 µM] | cytotoxicity [2] -2.97% [at 6.97 µM] | activity change, negative = cytotoxic [3] -0.288% [at 6.97 µM] | cytotoxicity increase [4] -2.28% [at 6.97 µM] | viability change, negative = cytotoxic [6] 1.5% [at 6.97 µM] | max response [7] -0.328% | activity change [8] -2.49% [at 6.97 µM, active compounds read high] | cytotoxicity increase [9] -10% [at 6.97 µM] | activity change, negative = cytotoxic [10] 1.67% [at 6.97 µM]

CCCCCCCCCCCCCC(=O)OCC
inactive: outcome [1] | outcome [2] | outcome [3] | Potency [4] | outcome [6] | max response [7] -1.33% | Potency [9]

CC(C)C(=O)Nc1cccc(C2CN3CCSC3=N2)c1 (configuration not stated)
inactive: outcome [1] | outcome [2] | outcome [3] | Potency [4] | outcome [5] | outcome [6] | Potency [8] | Potency [9] | outcome [10]

N[C@H]1C(O)O[C@H](CO)[C@@H](O)[C@@H]1O (some centres not stated)
inactive: outcome [1] | outcome [2] | outcome [3] | Potency [4] | outcome [6] | max response [7] -1.72% | Potency [8] | outcome [10]

Cc1ccccc1C#N
inactive: outcome [1] | outcome [2] | outcome [3] | Potency [4] | outcome [6] | max response [7] 7.55% | Potency [8] | outcome [10]

CCCCc1ccc(Cl)cc1
inactive: outcome [1] | outcome [2] | outcome [3] | Potency [4] | outcome [6] | max response [7] 8.05% | Potency [8] | Potency [9] | outcome [10]

c1cc2ccc3ccc4ccc5cccc6c(c1)c2c3c4c56
inactive: activity change, negative = cytotoxic [1] 0.861% [at 2.72 µM] | cytotoxicity [2] -4.63% [at 2.72 µM] | activity change, negative = cytotoxic [3] -2.6% [at 2.72 µM] | cytotoxicity increase [4] -13.8% [at 2.72 µM] | activity change, negative = cytotoxicity [5] -0.658% [at 2.72 µM] | viability change, negative = cytotoxic [6] 0.803% [at 2.72 µM] | activity change [8] -12.1% [at 2.72 µM, active compounds read high] | cytotoxicity increase [9] -15.3% [at 2.72 µM] | activity change, negative = cytotoxic [10] -3.43% [at 2.72 µM]

O=S(=O)(O)c1ccc(Cl)cc1
inactive: outcome [1] | outcome [2] | outcome [3] | Potency [4] | outcome [5] | outcome [6] | Potency [8] | Potency [9] | outcome [10]

C=CCON/C(CCC)=C1\C(=O)CC(C)(C)C(C(=O)OC)=C1O
inactive: outcome [1] | outcome [2] | outcome [3] | Potency [4] | outcome [6] | max response [7] 3.04% | Potency [8] | outcome [10]

CCc1ncc(C)[nH]1
inactive: outcome [1] | outcome [2] | outcome [3] | Potency [4] | outcome [6] | max response [7] 1.1% | Potency [8] | Potency [9]

CCCC[O][Al]([O]CCCC)[O]CCCC
inactive: outcome [1] | outcome [2] | outcome [3] | Potency [4] | outcome [5] | outcome [6] | Potency [9] | outcome [10]

CN(C)CCc1c[nH]c2ccc(C[C@H]3COC(=O)N3)cc12
inactive: outcome [1] | outcome [2] | outcome [3] | Potency [4] | outcome [6] | max response [7] 2.27% | Potency [8] | Potency [9] | outcome [10]

O=c1[nH]c(=O)c2cn[nH]c2[nH]1
inactive: outcome [1] | outcome [2] | outcome [3] | Potency [4] | outcome [5] | outcome [6] | Potency [8] | Potency [9] | outcome [10]

CCCCCCCOC(C)=O
inactive: outcome [1] | outcome [2] | outcome [3] | Potency [4] | outcome [5] | outcome [6] | Potency [8] | Potency [9] | outcome [10]

Clc1cc(Cl)c(Cl)c(Cl)c1Cl
inactive: outcome [1] | outcome [2] | outcome [3] | Potency [4] | outcome [5] | outcome [6] | Potency [8] | Potency [9] | outcome [10]

CCN1CCN(C(=O)N[C@@H](C(=O)N[C@@H]2C(=O)N3C(C(=O)O)=C(CSc4nnnn4C)CS[C@H]23)c2ccc(O)cc2)C(=O)C1=O
inactive: outcome [1] | outcome [2] | outcome [3] | Potency [4] | outcome [6] | max response [7] 15.1% | Potency [8] | Potency [9]
